This is part of a sample that, as a whole, favours compounds with a hit. Of some 83,000 tested, about 20% had one in any assay.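 Negative percent growth values reflect cell death: -40 means 40% of the cells present at the start died, and -100 means all died.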 Values without a mark were called inactive. Active and inactive are the calls of the source. The calls were made as follows: active = growth percent below 10; inactive = the rest.

Some test systems named below: SR leukemia; OVCAR-8 ovarian; OVCAR-5 ovarian; OVCAR-4 ovarian; SK-OV-3 ovarian; IGROV1 ovarian; OVCAR-3 ovarian; HS 578T breast; NCI/ADR-RES ovarian.
What all share (assay): NCI-60 one-dose screen, 48 h (100 = growth as untreated, 0 = no growth, -100 = all killed)
Conditions in all cases: 10 µM

Take `C=CCn1c(SCC(=O)Nc2ccc(C(=O)/C=C/c3cc(OC)c(OC)c(OC)c3)cc2)nnc1-c1cc(-c2ccc(Cl)cc2)nc2ccccc12`: the growth with SR leukemia is 62%; in the experiment on OVCAR-8 ovarian, 52.1%; in the experiment with OVCAR-5 ovarian, 97.6%; in the experiment on OVCAR-4 ovarian, 87.9%; in the experiment on SK-OV-3 ovarian it was 87.1%; with IGROV1 ovarian, 88.4%. The results for the growth with OVCAR-3 ovarian, in the experiment with HS 578T breast and in the experiment on NCI/ADR-RES ovarian were 97.3%, 83.7% and 75.6%, respectively.

For the compound `OCC1OC(n2cnc3c(NCc4ccco4)ncnc32)C(O)C1O` (stereo not drawn), the growth in the experiment on SR leukemia was 5.19% (active); in the experiment on OVCAR-8 ovarian, 0.871% (active); with OVCAR-5 ovarian, 28.8%; in the experiment with OVCAR-4 ovarian it was 23%; with IGROV1 ovarian, -3.86% (active); with OVCAR-3 ovarian, -41.7% (active). The growth with HS 578T breast was 11.5%; with NCI/ADR-RES ovarian, 12.7%.

In the case of `CCOC(=O)c1sc2ncnc(Nc3ccc(NC(=O)Nc4ccc(Cl)cc4)cc3)c2c1C`, the growth with SR leukemia was 44.3%; with OVCAR-8 ovarian, 38.7%; in the experiment with OVCAR-5 ovarian, 99.2%; in the experiment on OVCAR-4 ovarian, 53.4%; in the experiment with SK-OV-3 ovarian, 74.6%; in the experiment with IGROV1 ovarian, 92.3%. The growth was 62.9% with OVCAR-3 ovarian, 41.4% with HS 578T breast and 37.2% in the experiment on NCI/ADR-RES ovarian.

For `COc1ccc(-c2nn(-c3cccc(Cl)c3)cc2/C=C2\NC(=S)N(c3ccc(Cl)cc3)C2=O)cc1`, the growth in the experiment on SR leukemia was -69.6% (active); in the experiment on OVCAR-8 ovarian, 21.9%; in the experiment with OVCAR-5 ovarian it was 53.7%; in the experiment on OVCAR-4 ovarian, -62.1% (active); in the experiment on SK-OV-3 ovarian, -47.8% (active); in the experiment with IGROV1 ovarian, -16.2% (active). Moreover, the growth in the experiment with HS 578T breast is 25.8%; in the experiment with NCI/ADR-RES ovarian, 7.34% (active).

For `COc1ccccc1-n1c(-c2sc(NC(C)=O)nc2C)n[nH]c1=S`, the growth in the experiment on SR leukemia was 79.5%; with OVCAR-8 ovarian it was 108%; in the experiment on OVCAR-5 ovarian, 109%; in the experiment on OVCAR-4 ovarian, 106%; in the experiment with SK-OV-3 ovarian it was 109%; in the experiment with IGROV1 ovarian, 106%. The growth was 121% in the experiment on HS 578T breast and 106% in the experiment on NCI/ADR-RES ovarian.

In the case of `NNC(=O)Oc1c(Cl)cc(Cl)cc1[N+](=O)[O-]`, the growth is 87.5% in the experiment with SR leukemia; 109% with OVCAR-8 ovarian; 113% in the experiment on OVCAR-4 ovarian; 102% in the experiment on SK-OV-3 ovarian; 101% in the experiment with IGROV1 ovarian; 107% with OVCAR-3 ovarian. Further, the growth in the experiment with HS 578T breast is 104%; in the experiment on NCI/ADR-RES ovarian, 101%.

Take `O=C(Nc1ccccc1)Nc1ncnc2c1ncn2-c1ccccc1`: the growth was 70.8% in the experiment on SR leukemia; 55.3% in the experiment on OVCAR-8 ovarian; 83.2% in the experiment on OVCAR-5 ovarian; -3.77% (active) with OVCAR-4 ovarian; 44.3% in the experiment with SK-OV-3 ovarian; 78.5% in the experiment with IGROV1 ovarian. Moreover, the growth with OVCAR-3 ovarian was 73.7%; in the experiment with HS 578T breast, 50.1%; in the experiment on NCI/ADR-RES ovarian, 66.1%.

For `CN1CCc2c(sc3nc4n(-c5ccc(Cl)cc5)c(=O)[nH]n4c(=O)c23)C1`, the growth is 97.6% in the experiment with SR leukemia; 93% in the experiment on OVCAR-8 ovarian; 115% with OVCAR-5 ovarian; 109% in the experiment on OVCAR-4 ovarian; 96.8% in the experiment on SK-OV-3 ovarian; 91.4% with IGROV1 ovarian. The growth in the experiment with HS 578T breast is 121%; with NCI/ADR-RES ovarian, 99%.

With `Cc1cc(NC(=O)c2ccc(C)c(Nc3nccc(-c4cccnc4)n3)c2)cc(-n2cnc(C)c2)c1`, the growth is -22.3% (active) in the experiment on SR leukemia; 61.3% with OVCAR-8 ovarian; -28.7% (active) in the experiment with OVCAR-4 ovarian; 27.6% in the experiment with SK-OV-3 ovarian; 32.3% in the experiment on IGROV1 ovarian; -7.87% (active) with OVCAR-3 ovarian. Also, the values for the growth in the experiment with HS 578T breast and in the experiment with NCI/ADR-RES ovarian were 5.73% (active) and 59.1%, respectively.

Turning to `O=S(=O)(Oc1ccc(-c2ccc3sccc3c2)cc1)c1ccc(F)cc1`, the growth in the experiment on SR leukemia was 86.3%; with OVCAR-8 ovarian it was 106%; in the experiment on OVCAR-5 ovarian it was 102%; in the experiment on OVCAR-4 ovarian it was 100%; with IGROV1 ovarian it was 104%; in the experiment with OVCAR-3 ovarian, 110%. Moreover, the growth in the experiment with HS 578T breast was 112%; in the experiment on NCI/ADR-RES ovarian it was 95.8%.

For `CC[C@H]1OC(=O)[C@H](C)[C@@H](O[C@H]2C[C@@](C)(OC)[C@@H](O)[C@H](C)O2)[C@H](C)[C@@H](O[C@@H]2O[C@H](C)C[C@H](N(C)C)[C@H]2O)[C@](C)(OC)C/C(C)=C2/O[C@@]1(C)C=C2C`, the growth is 14.8% in the experiment on SR leukemia; 78.5% in the experiment on OVCAR-8 ovarian; 24.9% in the experiment on OVCAR-5 ovarian; 73.5% in the experiment with OVCAR-4 ovarian; 58.1% with IGROV1 ovarian; 75.3% in the experiment on OVCAR-3 ovarian. In addition, the growth with HS 578T breast is 62.5%; in the experiment with NCI/ADR-RES ovarian, 65.4%.

Turning to `COc1ccc(-c2nn(-c3cccc(Cl)c3)cc2-c2c(C#N)c(=O)n3[nH]c(-c4ccccc4)nc3c2C#N)cc1`, the growth with SR leukemia is 71.2%; in the experiment on OVCAR-8 ovarian, 110%; in the experiment with OVCAR-5 ovarian, 106%; in the experiment on OVCAR-4 ovarian, 97.3%; with SK-OV-3 ovarian, 102%; in the experiment on IGROV1 ovarian, 108%. Also, the growth with HS 578T breast was 101%; in the experiment on NCI/ADR-RES ovarian it was 93%.

Turning to `O=C(O)c1ccc(-n2cc(CNc3ccc(Oc4ccccc4)cc3)c(-c3ccccc3)n2)cc1`, the growth with SR leukemia is 38.6%; in the experiment with OVCAR-8 ovarian, 92.3%; with OVCAR-5 ovarian, 98.9%; in the experiment on OVCAR-4 ovarian, 81.4%; in the experiment with IGROV1 ovarian, 86.4%; in the experiment on OVCAR-3 ovarian, 86.9%. The growth in the experiment with HS 578T breast is 105%; in the experiment with NCI/ADR-RES ovarian, 90.1%.

Take `O=C(Nc1cccc2c1CCCC2)c1cc2ccccc2cc1O`: the growth in the experiment with SR leukemia is 18%; in the experiment on OVCAR-8 ovarian, 55.9%; with OVCAR-5 ovarian it was 103%; in the experiment on OVCAR-4 ovarian, 56.8%; in the experiment on SK-OV-3 ovarian, 37%; with IGROV1 ovarian, 32.1%. The growth is 28.2% in the experiment with OVCAR-3 ovarian, 47.5% in the experiment with HS 578T breast and 11.7% in the experiment with NCI/ADR-RES ovarian.

Consider `CC[C@@H](C(=O)[C@@H](C)[C@@H](O)[C@H](C)[C@@H]1O[C@@H]([C@@H](CC)C(=O)N(CC)CC)CC[C@@H]1C)C1O[C@]2(C=CC(=O)[C@]3(CC[C@@](C)([C@H]4CC[C@](O)(CC)[C@H](C)O4)O3)O2)[C@H](C)C[C@@H]1C` (stereo partly drawn), for which the growth in the experiment on SR leukemia is 41.1%; in the experiment on OVCAR-8 ovarian, 29%; in the experiment with OVCAR-5 ovarian, 29.7%; in the experiment with OVCAR-4 ovarian, 34.3%; with SK-OV-3 ovarian, 49.8%; with IGROV1 ovarian, 34.9%. Besides, the growth with OVCAR-3 ovarian was 21.6%; in the experiment with HS 578T breast, 28.4%; in the experiment with NCI/ADR-RES ovarian, 10.5%.

In the case of `CCCN(CCC)C(=O)[C@H](CC)[C@@H]1CC[C@@H](C)[C@@H]([C@H](C)[C@@H](O)[C@@H](C)C(=O)[C@H](CC)C2O[C@]3(C=C[C@@H](O)[C@]4(CC[C@@](C)([C@H]5CC[C@](O)(CC)[C@H](C)O5)O4)O3)[C@H](C)C[C@@H]2C)O1` (stereo partly drawn), the growth in the experiment with SR leukemia is 15.2%; in the experiment on OVCAR-8 ovarian it was 15%; in the experiment on OVCAR-5 ovarian it was 11.4%; in the experiment with OVCAR-4 ovarian it was 7.28% (active); with IGROV1 ovarian, 17.1%; with OVCAR-3 ovarian it was 2.11% (active). Further, the values for the growth in the experiment with HS 578T breast and in the experiment on NCI/ADR-RES ovarian were 11.7% and -11.2% (active), respectively.

The values are drawn from PubChem BioAssay (NCI).
